In PubChem BioAssay (NCATS):
Records with an inconclusive call do not appear. Activity calls are given as the source filed them. Calls come from the whole dose curve; as a rule, active = well fitted inhibition curve with a large enough effect; inconclusive = small, poorly fitted or top-dose-only effect; inactive = flat fitted curve, though single readings scatter.

tested on: not listed separately; assay: qHTS profiling for inhibitors of Plasmodium falciparum proliferation (AID 504749); note: nearly all actives have a fitted effect of over 60% in size;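 for activity, negative = inhibition: 0% = DMSO vehicle and full inhibition = artemisinin control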; details: P. falciparum in erythrocytes, SYBR Green DNA, 72 h; at 28.7 µM (top of the series); parasite line A
Summary of the method: (§1)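 P. falciparum-infected erythrocytes (0.3% parasitemia, 2.5% hematocrit final) were exposed to compounds for 72 h at 37 C in 5% CO2, then lysed with SYBR Green buffer overnight at room temperature; parasite DNA fluorescence was normalized to artemisinin and DMSO controls.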
Potency is the fitted concentration of half-maximal effect.

| SMILES | activity, negative = inhibition |
| --- | --- |
| O=C1CN=C(c2ccccc2)c2cc([N+](=O)[O-])ccc2N1 | 0.461% (inactive) |
| COC(=O)C(c1ccccc1)C1CCCCN1 (configuration not stated) | 10.8% (inactive) |
| O=C1Nc2ccc(Cl)cc2C(c2ccccc2Cl)=NC1O (configuration not stated) | 2.17% (inactive) |
| Nc1ccc([As](=O)(O)O)cc1 | -20% (inactive) |
| NC(=O)CS(=O)C(c1ccccc1)c1ccccc1 (configuration not stated) | 11.3% (inactive) |
| O=C1OC(c2ccc(O)c(S(=O)(=O)O)c2)(c2ccc(O)c(S(=O)(=O)O)c2)c2c(Br)c(Br)c(Br)c(Br)c21 | 4.12% (inactive) |
| Clc1ccc(C(c2ccc(Cl)cc2)C(Cl)(Cl)Cl)cc1 | 4.12% (inactive) |
| Oc1ccc(Cl)cc1 | 0.659% (inactive) |
| CCCCCCC(=O)CCCCCC/C=C/C[C@@H](O)[C@H](O)[C@@](N)(CO)C(=O)O | 16.1% (inactive) |
| Nc1nc(N)nc(NC2CC2)n1 | -13.5% (inactive) |
| COc1ccc2c(c1)C13CCCC[C@@H]1C(C2)N(C)CC3 (some centres not stated) | 4.6% (inactive) |
| C[C@]12CC[C@@H]3c4ccc(OC(=O)N(CCCl)CCCl)cc4CC[C@H]3[C@@H]1CC[C@@H]2O | 15.2% (inactive) |
| O=C(Nc1ccc(Br)cc1)c1cc(Br)cc(Br)c1O | 6.84% (inactive) |
| CC(C)=CC1C(C(=O)OCN2C(=O)C3=C(CCCC3)C2=O)C1(C)C (configuration not stated) | 4.58% (inactive) |
| Cc1nnc2n1-c1ccc(Cl)cc1C(c1ccccc1)=NC2 | -6.67% (inactive) |
| O=C1c2ccccc2C(=O)C1C(=O)C(c1ccccc1)c1ccccc1 | 4.21% (inactive) |
| O=c1[nH]oc2c1CCNC2 | 3.02% (inactive) |
| COP(=S)(OC)SCN1C(=O)c2ccccc2C1=O | 6.4% (inactive) |
| O=C1c2ccccc2C(=O)c2ccccc21 | -2.68% (inactive) |

same assay, conditions: P. falciparum in erythrocytes, SYBR Green DNA, 72 h; at 28.7 µM (top of the series); parasite line B

| SMILES | activity, negative = inhibition |
| --- | --- |
| O=C1CN=C(c2ccccc2)c2cc([N+](=O)[O-])ccc2N1 | 15.1% (inactive) |
| COC(=O)C(c1ccccc1)C1CCCCN1 (configuration not stated) | 13.8% (inactive) |
| O=C1Nc2ccc(Cl)cc2C(c2ccccc2Cl)=NC1O (configuration not stated) | -14% (inactive) |
| Nc1ccc([As](=O)(O)O)cc1 | -5.31% (inactive) |
| NC(=O)CS(=O)C(c1ccccc1)c1ccccc1 (configuration not stated) | 9.97% (inactive) |
| O=C1OC(c2ccc(O)c(S(=O)(=O)O)c2)(c2ccc(O)c(S(=O)(=O)O)c2)c2c(Br)c(Br)c(Br)c(Br)c21 | 7.49% (inactive) |
| Oc1ccc(Cl)cc1 | -12.9% (inactive) |
| CCCCCCC(=O)CCCCCC/C=C/C[C@@H](O)[C@H](O)[C@@](N)(CO)C(=O)O | 7.92% (inactive) |
| NC(=O)c1cc([N+](=O)[O-])cc([N+](=O)[O-])c1 | -21.3% (inactive) |
| Nc1nc(N)nc(NC2CC2)n1 | 1.17% (inactive) |
| COc1ccc2c(c1)C13CCCC[C@@H]1C(C2)N(C)CC3 (some centres not stated) | -5.63% (inactive) |
| C[C@]12CC[C@@H]3c4ccc(OC(=O)N(CCCl)CCCl)cc4CC[C@H]3[C@@H]1CC[C@@H]2O | 2.03% (inactive) |
| O=C(Nc1ccc(Br)cc1)c1cc(Br)cc(Br)c1O | 4.1% (inactive) |
| CC(C)=CC1C(C(=O)OCN2C(=O)C3=C(CCCC3)C2=O)C1(C)C (configuration not stated) | 1.1% (inactive) |
| Cc1nnc2n1-c1ccc(Cl)cc1C(c1ccccc1)=NC2 | 6.11% (inactive) |
| CCOP(=S)(OCC)Oc1ccc2c(C)c(Cl)c(=O)oc2c1 | -25.9% (inactive) |
| O=C1c2ccccc2C(=O)C1C(=O)C(c1ccccc1)c1ccccc1 | -28% (inactive) |
| O=c1[nH]oc2c1CCNC2 | 15.3% (inactive) |
| COP(=S)(OC)SCN1C(=O)c2ccccc2C1=O | 1.71% (inactive) |
| O=C1c2ccccc2C(=O)c2ccccc21 | 6.43% (inactive) |

same assay, conditions: P. falciparum in erythrocytes, SYBR Green DNA, 72 h; parasite line A

| SMILES | Potency |
| --- | --- |
| COC1CC(=C(c2cccs2)c2cccs2)C[N+](C)(C)C1 (configuration not stated) | 3.98 µM (active) |
| CC(C)(C)NCC(O)c1cc(Cl)c(N)c(C(F)(F)F)c1 (configuration not stated) | 14.1 µM (active) |
| NC(=O)c1cc([N+](=O)[O-])cc([N+](=O)[O-])c1 | 7.94 µM (active) |
| C=CCN1C[C@H](C)N([C@H](c2ccc(C(=O)N(CC)CC)cc2)c2cccc(OC)c2)C[C@H]1C | 10 µM (active) |

tested on: 3D7; assay: as above; details: P. falciparum in erythrocytes, SYBR Green DNA, 72 h; series mostly up to 28.7 µM; activity, negative = inhibition: at the top concentration
Summary of the method: as §1

| SMILES | activity, negative = inhibition | Potency |
| --- | --- | --- |
| O=C1CN=C(c2ccccc2)c2cc([N+](=O)[O-])ccc2N1 | 1.55% (inactive) |  |
| COC1CC(=C(c2cccs2)c2cccs2)C[N+](C)(C)C1 (configuration not stated) |  | 11.2 µM (active) |
| COC(=O)C(c1ccccc1)C1CCCCN1 (configuration not stated) | 9.16% (inactive) |  |
| O=C1Nc2ccc(Cl)cc2C(c2ccccc2Cl)=NC1O (configuration not stated) | 0.117% (inactive) |  |
| Nc1ccc([As](=O)(O)O)cc1 | -10.9% (inactive) |  |
| NC(=O)CS(=O)C(c1ccccc1)c1ccccc1 (configuration not stated) | -2.02% (inactive) |  |
| CC(C)(C)NCC(O)c1cc(Cl)c(N)c(C(F)(F)F)c1 (configuration not stated) | -30% (inactive) |  |
| O=C1OC(c2ccc(O)c(S(=O)(=O)O)c2)(c2ccc(O)c(S(=O)(=O)O)c2)c2c(Br)c(Br)c(Br)c(Br)c21 | 8.83% (inactive) |  |
| Oc1ccc(Cl)cc1 | 2.23% (inactive) |  |
| CCCCCCC(=O)CCCCCC/C=C/C[C@@H](O)[C@H](O)[C@@](N)(CO)C(=O)O | -0.412% (inactive) |  |
| Nc1nc(N)nc(NC2CC2)n1 | 1.08% (inactive) |  |
| COc1ccc2c(c1)C13CCCC[C@@H]1C(C2)N(C)CC3 (some centres not stated) | 2.52% (inactive) |  |
| CNC(C)(C)Cc1ccccc1 | 4.65% [at 12.8 µM] (inactive) |  |
| C[C@]12CC[C@@H]3c4ccc(OC(=O)N(CCCl)CCCl)cc4CC[C@H]3[C@@H]1CC[C@@H]2O | 4.46% (inactive) |  |
| O=C(Nc1ccc(Br)cc1)c1cc(Br)cc(Br)c1O | 6.75% (inactive) |  |
| CC(C)=CC1C(C(=O)OCN2C(=O)C3=C(CCCC3)C2=O)C1(C)C (configuration not stated) | 5.46% (inactive) |  |
| O=c1[nH]oc2c1CCNC2 | -3.76% (inactive) |  |
| CCCCC/C=C\C/C=C\C/C=C\C/C=C\CCCC(=O)NCC(=O)O | -0.415% [at 2.67 µM] (inactive) |  |
| COP(=S)(OC)SCN1C(=O)c2ccccc2C1=O | -0.295% (inactive) |  |
